The values below come from PubChem BioAssay AID504803 (The Scripps Research Institute Molecular Screening Center, 2011).

Molecules are shown by their SMILES. Hit rate of the full screen: of about 340,000 compounds, about 1,700 (0.5%) were called active. Only a selection was taken, and actives are over-represented in it overall. Unmarked numbers belong to inactive results. No stated cut-off is given here; in the data, active means inhibition above about 36%; inactive means the rest.

The target in this assay is Serine protease HTRA1 (Homo sapiens) (UniProt Q92743). The assay is described as follows: HTRA1 serine protease inhibitors, primary screen, biochemical, fluorescence polarization, HTS (AID 504803).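 Further: 0% = enzyme with DMSO and 100% = wells lacking enzyme.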 To be noted: recombinant HTRA1, FP-rhodamine activity-based probe, at 5.96 µM, hits give high values. (In general: In fluorescence polarisation assays a small probe gives low polarisation when free and higher when bound to something large.)
Chain of Serine protease HTRA1 (Homo sapiens) (Q92743 whole entry, looked up): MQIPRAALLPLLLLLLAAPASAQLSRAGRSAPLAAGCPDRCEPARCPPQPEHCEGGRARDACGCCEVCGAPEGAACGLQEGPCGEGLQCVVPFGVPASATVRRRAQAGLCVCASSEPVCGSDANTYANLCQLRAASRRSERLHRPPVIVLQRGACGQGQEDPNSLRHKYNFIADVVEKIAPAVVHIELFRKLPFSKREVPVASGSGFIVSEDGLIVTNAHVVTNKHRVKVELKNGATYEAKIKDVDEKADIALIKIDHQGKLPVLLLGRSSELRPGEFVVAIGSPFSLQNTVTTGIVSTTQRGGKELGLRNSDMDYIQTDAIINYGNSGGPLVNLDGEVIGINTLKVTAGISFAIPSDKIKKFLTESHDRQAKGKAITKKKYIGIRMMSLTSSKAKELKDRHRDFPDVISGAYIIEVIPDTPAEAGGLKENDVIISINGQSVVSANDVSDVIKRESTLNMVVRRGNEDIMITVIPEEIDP
As for `O=C(CN1CCN(S(=O)(=O)c2cc(Cl)ccc2Cl)CC1)c1ccc(O)c(O)c1`, the inhibition is 39.9% (active).
For the molecule `O=C1c2ccccc2C(=O)c2c1cccc2N1CCN(CCO)CC1`, the inhibition was 9.89%.
As for `Cn1c(SCC(=O)N/N=C/c2ccc(O)c(O)c2)nc2ccccc21`, the inhibition was 41.2% (active).
`O=C1c2ccccc2C(=O)c2c1cccc2N1CCN(Cc2ccccc2)CC1`: the inhibition is 62% (active).
Next, `Cc1ccc(C=O)c([B-](F)(F)F)c1`: 4.92%.
In the case of `CCc1cccc(CC)c1N1C(=O)CC(Sc2ccccc2N)C1=O` (configuration not stated), the inhibition is 2.44%.
To `Clc1ccccc1CSc1nnc(-c2ccco2)c(-c2ccco2)n1` belongs 49.6% (active).
For the molecule `N#Cc1ccc(OCC(=O)Nc2nc(-c3ccccn3)cs2)cc1`, the inhibition is 19.1%.
To `N#C/C(=C\c1ccc(O)c(O)c1)C(=O)NCc1ccccc1` belongs 59.1% (active); to `O=C(NCc1ccccc1)C1CNCC(C(=O)NCc2ccccc2)C1` (configuration not stated), 0.67%; to `COc1ccc(-c2cnc3c(c2)C(=O)N([C@H](C)CO)C[C@@H](C)[C@H](CN(C)Cc2ccccc2)O3)cc1`, -5.18%.
Consider `Cc1c(NC(=O)COC(=O)/C=C/c2cccc(F)c2)c(=O)n(-c2ccccc2)n1C`, for which the inhibition was -0.4%.
In the case of `CCC(C)Cn1c(O)cc2nn(-c3nc4ccccc4s3)c(=O)c-2c1C` (configuration not stated), the inhibition is 61.1% (active).
`NS(=O)(=O)c1ccc(CNC(=O)c2cc(S(=O)(=O)N3CCOCC3)ccc2N2CCCC2)cc1`: the inhibition is 0.13%.
As for `COc1cc(C)c(CN2CCN(C(=O)CCC(=O)c3ccc(C)s3)CC2)cc1OC`, the inhibition was 6.95%.
Next, `CC1=C(C(=O)N2CCOCC2)CC(CC(=O)NCc2ccco2)C(=O)N1Cc1ccc(F)cc1` (configuration not stated): 4.18%; `C[C@H]1CN([C@@H](C)CO)C(=O)c2cc(C3=CCCCC3)cnc2O[C@@H]1CN(C)C(=O)Cc1ccccc1`: -0.1%.
Next, `O=C(Cc1ccc(Cl)cc1)NC(=S)Nc1ccccc1O`: -31.1%.
Regarding `CCOC(=O)C1=C(O)/C(=C/c2cc(C)n(-c3ccccc3)c2C)N=C1C`, the inhibition is 20.9%.
Next, `C[C@H]1CN([C@@H](C)CO)C(=O)CCCn2cc(nn2)CO[C@@H]1CN(C)S(=O)(=O)c1ccc(-n2cccn2)cc1`: -3.1%.
Take `CNC(=S)NNC(=O)c1sccc1OCc1ccccc1`: the inhibition is 5.29%.
Regarding `O=c1ccc2c(-c3ccccc3S(=O)(=O)O)c3ccc(O)c(O)c3oc-2c1O`, the inhibition was 37.8% (active).
As to `Nc1cccc(OCCCCCOc2cccc(N)c2)c1`, the inhibition is 3.94%.
Turning to `Cc1ccc(CCNC(=O)CN2C(=O)CSc3ccc(S(=O)(=O)N4CCOCC4)cc32)cc1`, the inhibition was -3.89%.
As for `CC(OC(=O)c1ccc(NC(=O)CC#N)cc1)C(=O)Nc1ccc(S(=O)(=O)N2CCCC2)cc1` (configuration not stated), the inhibition was -20%.
As to `Cc1ccc(NC(=O)CCNC(=O)c2ccc([N+](=O)[O-])cc2)cc1S(=O)(=O)N1CCOCC1`, the inhibition is 3.34%.
As to `C[C@H]1CN([C@@H](C)CO)S(=O)(=O)c2ccc(Br)cc2O[C@H]1CN(C)C(=O)c1cnccn1`, the inhibition is 10.3%.
With `CC1CCCC(C)N1C(=O)COC(=O)c1ccccc1C(=O)c1ccccc1` (configuration not stated), the inhibition is 0.04%.
Next, `COc1cccc2c1C(=O)c1c(O)c3c(c(O)c1C2=O)CC(O)(C(C)=NNC(=O)c1ccc(Cl)c(Cl)c1)CC3OC1CC(N)C(O)C(C)O1` (configuration not stated): 70.5% (active).
Turning to `CC(=O)Nc1ccc(S(=O)(=O)N2CCCC2C(=O)O)cc1` (configuration not stated), the inhibition is 2%.
`O=C(OCc1cn([C@H]2C[C@H](c3ccccc3)N(C(=O)c3cccs3)C[C@@H]2O)nn1)c1ccccc1`: the inhibition was -11.7%.
`C[C@@H]1CN([C@@H](C)CO)C(=O)CCCn2nncc2CO[C@H]1CN(C)C(=O)Nc1ccc(C(F)(F)F)cc1`: the inhibition was -1.93%.
Turning to `COc1ccc(NCCc2ccccn2)cc1`, the inhibition was 3.17%.
Consider `Brc1ccccc1C1Nc2cccc3cccc(c23)N1`, for which the inhibition was 59.2% (active).
Take `CC(C)n1cnc2c(NCc3ccccc3)cc(OCC3CCN(C)CC3)cc21`: the inhibition is 40.1% (active).
Next, `COc1ccc(NC(=O)c2cc(=O)[nH]c3ccccc23)cc1S(=O)(=O)N1CCOCC1`: -7.81%; `CN(Cc1c(F)cccc1Cl)C(=O)COC(=O)Cn1cnc2ccccc2c1=O`: 2.48%; `COc1ccc(S(=O)(=O)N(C)C[C@H]2OCc3cnnn3CCCC(=O)N([C@H](C)CO)C[C@H]2C)cc1`: 0.5%.
Regarding `C[C@H]1CN([C@@H](C)CO)C(=O)CCCn2cc(nn2)CO[C@@H]1CN(C)S(=O)(=O)c1ccc(-c2ccccc2)cc1`, the inhibition was -3.19%.
`CCN(CC)S(=O)(=O)c1ccc(N2CCOCC2)c(NC(=O)C2COc3ccccc3O2)c1` (configuration not stated): the inhibition was -9.82%.
Next, `C[C@H](CO)N1C[C@H](C)[C@@H](CN(C)C(=O)c2cccc(F)c2)Oc2cc(-c3cncnc3)ccc2S1(=O)=O`: 2.58%; `CCn1c(SCC(=O)N/N=C/c2ccncc2)nc2ccccc21`: 4.65%.
Take `COc1cc2c(cc1OC)C(c1ccccc1Br)NC(=O)C2` (configuration not stated): the inhibition is -6.31%.
Consider `N#CC1(Nc2ccc3c4c(cccc24)CC3)CCCCC1`, for which the inhibition was 33.2%.
On to `CC(=N\NC(=O)c1cc(Br)ccc1O)/C(=N/O)C(=O)Nc1ccccc1`, for which the inhibition is 46.1% (active).
On to `CSC(=S)N/N=C/c1c[nH]c2ccccc12`, for which the inhibition is 48.9% (active).
Regarding `Nc1ccc(C(=O)Nc2ccccc2N)cc1`, the inhibition is 6.6%.
Turning to `CC(OC(=O)c1cccnc1Cl)C(=O)NC1CCCCC1` (configuration not stated), the inhibition was 2.76%.
In the case of `Cn1nc(N)c2ncc(C(Cl)(Cl)Cl)nc21`, the inhibition is -0.52%.
To `COc1ccc(NS(=O)(=O)c2cc(NC(=O)COc3ccccc3F)ccc2OC)cc1` belongs -13.3%; to `CCOc1ccc(/C=N/NC(=O)CSc2ccccn2)cc1O`, 9.01%.
Take `CCC(CO)Oc1cc(NC(=O)c2cccc3ccccc23)c2ncn(C(C)C)c2c1` (configuration not stated): the inhibition is -25%.
Turning to `Cc1cc(Nc2ccccc2)n(C(=O)c2ccc(N)cc2)n1`, the inhibition was -10.8%.
Next, `CCCn1c(N)c(C(=O)CSc2nnc(Cc3cccs3)n2C2CC2)c(=O)[nH]c1=O`: 3%; `CCCn1c(C)cc(-c2csc(NC(=O)CCc3nc4ccccc4c(=O)[nH]3)n2)c1C`: -3.91%; `CC1=C(C(=O)N2CCOCC2)CC(CC(=O)NCc2cccc3ccccc23)C(=O)N1CCC1=CCCCC1` (configuration not stated): -3.43%.
As for `O=c1[nH]c(/C=C/c2cccc(Br)c2)nc2ccccc12`, the inhibition was -1.32%.
Regarding `CCCCCNC(=O)C1c2ccccc2Oc2ccccc21`, the inhibition is 0.55%.
As for `CC(=O)Nc1ccc(NS(=O)(=O)c2ccc3c(c2)NC(=O)CC(=O)N3)cc1`, the inhibition was 6.8%.
For `CC(C)CCOc1ccc(C(=O)Nc2cc(S(=O)(=O)N3CCOCC3)ccc2N2CCOCC2)cc1`, the inhibition was -7.89%.
Consider `O=C(O)C1=C(C(=O)O)C2CCC1C2`, for which the inhibition was 9.01%.
For the molecule `COc1cc(C)cc(CN2CCC(Cc3ccccc3)CC2)c1O`, the inhibition was 4.82%.
Turning to `O=C1[C@H]2[C@@H](c3ccc(C(F)(F)F)cc3)N[C@]3(CCCN(Cc4ccc(Cl)cc4)C3=O)[C@H]2C(=O)N1Cc1ccccc1`, the inhibition was -39.5%.
`O=C(O)c1ccc(N/N=C/c2cn(-c3ccccc3)nc2-c2cccs2)cc1`: the inhibition was -11.3%.
Take `Cc1ccc(NC(=O)COc2ccc(/C=N\NC(=O)c3cccnc3)cc2)cc1C`: the inhibition is -7.41%.
Regarding `COc1cccc(OC)c1C(=O)Nc1nnc(C(C)C)s1`, the inhibition was -2.63%.
Next, `COCCn1c(SCC(=O)Nc2ccc(F)cc2F)nc2c(c1=O)SCC2`: -1.19%.
To `O[C@H]1C[C@H](c2ccc(Cl)cc2)N(Cc2cccs2)C[C@@H]1n1cc(C2CC2)nn1` belongs -46%; to `O=C(OCc1ccccc1)N1CCC2CC1c1cc(N3CCN(S(=O)(=O)c4cc(Cl)cc(Cl)c4)CC3)ccc12` (configuration not stated), -4.06%.
With `COc1ccccc1C1=Nc2cccc3cccc(c23)N1`, the inhibition was 60.3% (active).
Take `O=C1CSC(=S)N1/N=C/c1ccc(O)c([N+](=O)[O-])c1`: the inhibition is 13.7%.
With `Cc1cc(C)nc(N/N=C/c2c(CO)cnc(C)c2O)n1`, the inhibition was 4.05%.
On to `COc1cnc(-c2ccccn2)nc1Oc1ccc(C(C)(C)C)cc1`, for which the inhibition is 56.8% (active).
To `NC(=S)NN=Cc1ccc(OC(=O)COc2cc(Cl)c(Cl)cc2Cl)cn1` belongs -2.79%.
For `COc1cccc2cc(-c3cc(=O)oc4cc(C)c(O)cc34)oc12`, the inhibition is -8.58%.
To `CCOC(=O)CC(NC(=O)C1c2ccccc2Oc2ccccc21)c1ccc(C)cc1` (configuration not stated) belongs -3.25%; to `Cc1cc2cc3n(c2nn1)N=C(Cl)CC3`, 3.25%; to `CCN1CCN(C(c2cccnc2)c2cc(Cl)c3cccnc3c2O)CC1` (configuration not stated), 42% (active).
As to `Oc1ccc(-c2nc3ccccc3nc2-c2ccc(O)cc2O)c(O)c1`, the inhibition is -7.06%.
In the case of `CCC(Oc1ccccc1)C(=O)OCC(=O)Nc1c(C)nn(-c2ccccc2)c1C` (configuration not stated), the inhibition was -6.47%.
Next, `O=C(CSC1=Nc2ccccc2C2=NC(c3ccccc3)C(=O)N12)NCC1CCCO1` (configuration not stated): 5.98%; `CCOC(=O)NNc1cc(C(F)(F)F)ccn1`: -0.2%; `Cc1ccc(/C=N/NC(=O)Cn2nc(C)c(Br)c2C)o1`: -6.04%.
`CCCCCCNC(=O)O[C@H]1CN(C(=O)OC(C)C)N(C(=O)OC(C)C)[C@@H]2CN(S(=O)(=O)c3ccc(C)cc3)C[C@]12O`: the inhibition was -18.8%.
To `COCOCCn1cc(CN2CCS(=O)(=O)N(Cc3ccc(-c4cccc(N(C)C)c4)cc3)C(CC(C)C)C2=O)nn1` (configuration not stated) belongs 1.08%.
Next, `O=[N+]([O-])c1ccc(C(S(=O)(=O)Cc2ccccc2)S(=O)(=O)Cc2ccccc2)cc1`: -1.31%; `CC(C)CNC(=O)C(=O)Nc1ccc(N(C)C)cc1`: 7.37%.

As usually defined, the inhibition is the drop in the measured response relative to a control, in per cent.
